Bioassay records deposited in PubChem BioAssay by The Scripps Research Institute Molecular Screening Center.
NR2F2 inh = blocks human COUP-TFII nuclear receptor; HEK293T NGFI-A luciferase reporter, luminescence; P24468; actives 0.7% (n = 370,000); AID 686940; inhibition, % at 8.6 µM;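 active = inhibition above a per-plate cutoff, mean inhibition of test wells between control levels plus 3 SD, cut at about 38% in these data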;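 also: cells cotransfected with COUP-TFII expression vector driving the NGFI-A reporter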
SRC3 inh = human NCOA3 inhibition | Q9Y6Q9 | HEK293 GAL4-SRC3 luciferase reporter, luminescence | inhibition, % at 3.6 µM | actives 0.17% (n = 360,000) | AID 588352;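 active = inhibition above a per-campaign cutoff, the mean of all compounds plus 3 SD, cut at about 60% in these data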;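 also: higher means less SRC3-driven luciferase light from the GAL4 reporter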
LRH-1 inv ag = inverse agonists of human LRH-1 (NR5A2) | AID 602396 | actives 0.13% (n = 360,000) | HEK293T StAR-luciferase reporter, LRH-1 transfected, 24 h | inhibition, % at 3.6 µM;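 active = inhibition above the mean inhibition of all tested compounds plus 3 SD, cut at about 73% in these data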
SRC2 inh = inhibits human steroid receptor coactivator 2; inhibition, % at 9 µM; Q15596; HEK293 GAL4-SRC2 luciferase reporter, luminescence; actives 0.17% (n = 370,000); AID 651957;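 active = inhibition above the mean inhibition of all tested compounds plus 3 SD, set per campaign, cut at about 52% in these data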
NCOA1 inh = inhibits human SRC1 coactivator; Q15788; inhibition, % at 3.6 µM; HEK293 GAL4-SRC1 luciferase reporter, luminescence; actives 0.12% (n = 360,000);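 active = inhibition above the campaign mean plus 3 SD, with each screening campaign given its own cutoff, cut at about 60% in these data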
Target sequence (Q15788 whole entry, looked up, the tested form may be a part): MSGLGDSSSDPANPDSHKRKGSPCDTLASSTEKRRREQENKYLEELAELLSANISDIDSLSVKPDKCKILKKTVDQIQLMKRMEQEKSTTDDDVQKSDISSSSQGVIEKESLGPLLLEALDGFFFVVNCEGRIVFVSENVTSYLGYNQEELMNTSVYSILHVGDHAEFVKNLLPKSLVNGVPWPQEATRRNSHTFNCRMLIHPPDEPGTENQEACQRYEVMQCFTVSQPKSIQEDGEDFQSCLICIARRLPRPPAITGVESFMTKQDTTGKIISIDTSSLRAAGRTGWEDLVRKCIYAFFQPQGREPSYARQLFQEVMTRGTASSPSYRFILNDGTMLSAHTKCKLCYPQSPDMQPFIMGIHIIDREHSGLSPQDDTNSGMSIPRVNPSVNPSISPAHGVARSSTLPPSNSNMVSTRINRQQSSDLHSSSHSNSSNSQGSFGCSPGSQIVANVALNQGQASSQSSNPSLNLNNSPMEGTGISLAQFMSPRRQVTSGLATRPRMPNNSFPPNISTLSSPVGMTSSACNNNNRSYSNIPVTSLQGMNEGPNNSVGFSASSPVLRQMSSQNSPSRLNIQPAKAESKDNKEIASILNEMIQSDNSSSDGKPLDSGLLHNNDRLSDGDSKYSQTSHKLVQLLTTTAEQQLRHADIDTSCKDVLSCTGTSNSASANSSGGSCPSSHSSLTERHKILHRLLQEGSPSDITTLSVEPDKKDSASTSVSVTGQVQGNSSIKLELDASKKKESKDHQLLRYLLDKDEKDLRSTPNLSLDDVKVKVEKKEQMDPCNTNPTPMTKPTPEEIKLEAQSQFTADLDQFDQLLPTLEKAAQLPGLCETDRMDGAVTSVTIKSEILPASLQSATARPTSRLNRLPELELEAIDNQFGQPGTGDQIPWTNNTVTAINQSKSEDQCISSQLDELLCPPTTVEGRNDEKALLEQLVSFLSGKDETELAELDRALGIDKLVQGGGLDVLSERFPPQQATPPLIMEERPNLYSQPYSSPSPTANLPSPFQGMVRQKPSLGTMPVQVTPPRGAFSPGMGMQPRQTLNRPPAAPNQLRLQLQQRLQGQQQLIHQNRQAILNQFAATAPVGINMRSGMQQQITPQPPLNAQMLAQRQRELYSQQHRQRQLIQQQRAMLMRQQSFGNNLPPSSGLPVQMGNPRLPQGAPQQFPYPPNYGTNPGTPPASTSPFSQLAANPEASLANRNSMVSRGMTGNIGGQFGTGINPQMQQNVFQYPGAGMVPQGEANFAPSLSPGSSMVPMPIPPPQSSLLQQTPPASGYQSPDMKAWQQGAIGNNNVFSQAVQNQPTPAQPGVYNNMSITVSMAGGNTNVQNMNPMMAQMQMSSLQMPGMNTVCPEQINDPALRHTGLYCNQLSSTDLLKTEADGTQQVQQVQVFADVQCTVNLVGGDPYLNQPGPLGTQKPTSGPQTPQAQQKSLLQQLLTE
VP16 Luc counter = VP16 inhibition counter-screen for COUP-TFII; shares compounds with NR2F2 inh; HEK293 Gal4-VP16 luciferase reporter, luminescence; inhibition, % at 8.5 µM; actives 25% (n = 2,500); AID 687007; in the data active = inhibition above about 13%
NR2F2 inh conf = COUP-TFII (NR2F2) inhibition, confirmation assay | shares compounds with NR2F2 inh | HEK293 NGFI-A luciferase reporter, luminescence | inhibition, % at 8.5 µM | actives 45% (n = 2,500) | AID 687008;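 active = mean inhibition over three repeats above a set limit taken from the earlier primary screen, cut at about 38% in these data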
A number is an active result; – = inactive; · = no result shown. Hits are enriched below; roughly 0.84% of the tested compounds scored in any of these assays.

SMILES | NR2F2 inh | SRC3 inh | LRH-1 inv ag | SRC2 inh | NCOA1 inh | VP16 Luc counter | NR2F2 inh conf
O=C(NCC1COc2ccccc2O1)c1ccc(F)c(S(=O)(=O)N2CCOCC2)c1 (centres undefined) | – | – | – | – | – | · | ·
COc1ccc(-c2nc(CN3CCN(c4ncnc5ccccc45)CC3)c(C)o2)c(OC)c1 | 52 | – | – | – | – | – | 40
COc1cccc(CNc2nc3cc(-c4cnn(Cc5ccccc5)c4)sc3c(=O)n2C)c1 | 79 | – | – | – | – | 17 | 54
CN1C(=O)[C@@]2(O[C@H]3C=CC=CN3C3=C2C(=O)CCC3)c2cccc(Br)c21 | – | · | · | – | · | · | ·
O=C(Nc1ccc(Oc2ccccc2)cc1)c1csc(COCCO)n1 | 43 | – | – | – | – | – | –
Cc1ccc(S(=O)(=O)N2CCCc3nc(-c4ccc(Br)cc4)ccc32)cc1 | – | · | · | – | · | · | ·
COC(=O)c1cc2c(c3c4cc(OC)ccc4n(S(=O)(=O)c4cccc(C)c4)c13)C(=O)N(Cc1ccc(N(C)C)cc1)C2 | – | · | · | – | · | · | ·
O=C(CN1C(=O)C(c2ccc(F)cc2)=NC12CCCC2)Nc1ccc(F)cc1 | 39 | – | – | – | – | – | –
O=C1C2C3C=CC(C3)C2C(=O)N1c1ccc(N2CCN(c3ccccn3)CC2)c([N+](=O)[O-])c1 (centres undefined) | 42.0 | – | – | – | – | – | –
O=C(Cn1cnc2c(NCc3ccccc3)ncnc21)N1CCN(c2ccccn2)CC1 | – | – | – | – | – | · | ·
C=CCCC1CN(Cc2ccc(OC)cc2)S(=O)(=O)c2c(NCc3cc(OC)c(OC)c(OC)c3)cccc2O1 (centres undefined) | 43.4 | · | · | – | · | – | –
COc1cc(/C=N/NC(N)=S)cc(Br)c1OCc1ccccc1F | 52 | – | – | – | – | 24 | 51
COc1ccc(CC(=O)Nc2ccc3c(c2)CCC3)cc1OC | 50 | – | – | – | – | – | –
COC(=O)[C@]12C[C@H](CC(=O)N3CCC(c4ccccc4)CC3)C(=O)N(Cc3ccccc3)C1=C[C@H](C(C)(C)C)O[C@@H]2C | – | · | · | – | · | · | ·
N=C1C=CC(=C(c2ccc(N)cc2)c2ccc(N)cc2)C=C1 | 46 | – | – | – | – | 14 | 63
Cc1cc2c(c(=O)o1)[C@@]1(C(=O)N(C)c3ccccc31)C1=C(CC(C)(C)OC1=O)O2 | – | · | · | – | · | · | ·
COc1ccc(OCC(=O)N2CCN(c3nnc(-c4ccc(C)cc4)c4ccccc34)CC2)cc1 | 38 | – | – | – | – | – | –
COc1cc(N2C[C@@]3(O)CC[C@@H](O)[C@@H](OC)[C@@H]3[C@@](C)(O)[C@@H]2CC=C(C)C)cc(OC)c1OC | – | · | · | – | · | · | ·
O=C(CN1C(=O)c2ccccc2S1(=O)=O)c1ccc2c(c1)OCCO2 | 89 | 85 | – | 89 | 82 | 83 | 99
CCCCNC(=O)C(CC)(ONc1ccccc1C(F)(F)F)c1ccccc1OC (centres undefined) | – | – | – | – | – | · | ·
COc1cccc(C(=O)N[C@H](C(=O)N2CCC[C@H]2C(=O)NCCc2ccccc2Cl)C(C)C)c1 | – | · | · | – | · | · | ·
COCCNC(=S)N(C)[C@H]1C[C@H]2c3cc(N4CCN(C)CC4)ccc3CCN2C(=O)[C@H]1[C@H](C)O | – | – | – | – | – | · | ·
CC1CCCC(NC(=O)COC(=O)Cc2ccc(Br)cc2)C1C (centres undefined) | – | – | – | – | – | · | ·
O=C(NCCc1c[nH]c2ccccc12)C(=O)NCC(c1cccnc1)N1CCN(c2ccccc2)CC1 (centres undefined) | 67.3 | – | – | – | – | – | –
O=C(Cn1ccccc1=S)c1ccc(Cl)c(Cl)c1 | – | – | – | – | – | · | ·
COc1ccc(S(=O)(=O)Nc2ccc(F)cc2)cc1N(C)S(=O)(=O)c1ccc(Cl)cc1 | – | – | – | – | – | · | ·
Cc1cc(=O)n(-c2ccc(O)cc2)[nH]1 | 42 | – | – | – | – | – | –
O=C(CCN1C(=O)C2C3C=CC(C3)C2C1=O)N1CCN(c2ccccn2)CC1 (centres undefined) | – | – | – | – | – | · | ·
NS(=O)(=O)c1ccc(CCNc2nn3c(-c4cccc(OC(F)(F)F)c4)cnc3s2)cc1 | 71 | – | – | – | – | 14 | 57
